For eight compounds, growth results are on record in PubChem BioAssay (NCI).

Common to all, as to assay: NCI-60 one-dose screen, 48 h (100 = growth as untreated, 0 = no growth, -100 = all killed)
For test [1], the system named is SK-MEL-2 melanoma. To be noted: 10 µM unless noted.
Test [2] concerns EKVX NSCLC. To be noted: 10 µM unless noted.
The subject of test [3] is SN12C renal. The following applies: 10 µM unless noted.
Test [4] concerns UO-31 renal. The following applies: 10 µM unless noted.
Test [5] relates to TK-10 renal. To be noted: 10 µM unless noted.
Test [6] relates to ACHN renal. The following applies: 10 µM unless noted.
Test [7] concerns A498 renal. To be noted: 10 µM.
Test [8] relates to HL-60(TB) leukemia. The following applies: 10 µM unless noted.
Test [9] relates to CCRF-CEM leukemia. The following applies: 10 µM unless noted.
The test system of test [10] is MOLT-4 leukemia. To be noted: 10 µM unless noted.
Test [11] has as its system RPMI-8226 leukemia. The following applies: 10 µM unless noted.
The test system of test [12] is OVCAR-8 ovarian. The following applies: 10 µM unless noted.
In test [13] the test system is OVCAR-5 ovarian. To be noted: 10 µM unless noted.
Test [14] deals with OVCAR-4 ovarian. The following applies: 10 µM unless noted.
The subject of test [15] is SK-OV-3 ovarian. The following applies: 10 µM unless noted.
Test [16] has as its system OVCAR-3 ovarian. To be noted: 10 µM unless noted.
In test [17] the test system is HS 578T breast. The following applies: 10 µM unless noted.
The test system of test [18] is SR leukemia. The following applies: 10 µM unless noted.
The test system of test [19] is IGROV1 ovarian. To be noted: 10 µM unless noted.

The structures appear in SMILES notation. About 83,000 compounds went through this panel and 20% of them were active in at least one assay; those are over-represented in the sample as a whole.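 Percent growth is the endpoint: 0 to 100 indicates growth inhibition (40 means 60% inhibition), 0 means no net growth, and negative values indicate cell death.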 Unmarked numbers belong to inactive results. Calls of active or inactive are those of the source. How the source made its calls: active means growth percent below 10; inactive means the rest.

Turning to `Nc1nc([Se])c2ncn(C3OC(CO)C(O)C3O)c2n1` (centres undefined), the growth in test [1] was 104%; in test [2] it was 62.9%; in test [3], 94.7%; in test [4] it was 84.9%; in test [5] it was 59.6%; in test [6], 84.3%. Besides, the growth in [7] is 95.3%; in test [8], 41.7%; in test [9], 16.3%; in [10] it was 7.08% (active); in test [11], 23.9%; in [12], 55.8%. Besides, the growth in test [13] was 60.8%; in test [14] it was 79.5%; in test [15] it was 77.7%; in test [16] it was 104%; in [17], 75.4%.
Take `c1cnc2[nH]cc(-c3csc(-c4cn(CCCCN5CCCCC5)c5ccccc45)n3)c2c1`: the growth is 97.6% in test [1]; 83.1% in test [2]; 75.2% in test [3]; 49.2% in [4]; 124% in test [5]; 98.5% in test [6]. Moreover, the growth in [7] was 95.7%; in test [8], 47.9%; in [9], 62.9%; in test [10], 56.4%; in test [18], -23.5% (active); in test [11], 52.5%. Besides, the growth is 87.3% in test [12]; 96.3% in test [13]; 83.8% in test [14]; 109% in test [15]; 90.5% in [16]; 84.3% in test [17].
Regarding `COC(=O)CC12CC(NC(=O)c3csc([C@@H](C[C@H](C(C)C)N(C)C(=O)[C@@H](NC(=O)[C@H]4CCCCN4C)C(C)C)OC(C)=O)n3)(C1)C2`, the growth was 51.6% in test [1]; 38.6% in test [2]; 25.4% in test [3]; 55.2% in test [4]; 50.5% in test [5]; 17.2% in [6]. The growth in [7] is 5.32% (active); in [8], -29.6% (active); in [9] it was 13.6%; in test [10] it was 16.5%; in [18] it was 20.1%; in [11] it was 24.4%. Moreover, the growth is 30.5% in test [12]; 42.9% in [13]; 56.1% in [14]; 18.4% in [15]; 26.3% in test [19]; -34.3% (active) in [16]. In addition, the growth in [17] was 45%.
With `O=NN1CCCc2cccc(O)c21`, the growth in [1] is 56.1%; in test [2] it was 69.4%; in [3], 21.7%; in test [4], 20.9%; in test [5] it was 95.9%; in test [6], 17.2%. In addition, the growth in [7] was 86.8%; in [9] it was 30.2%; in test [10], 51.8%; in test [18], 1.91% (active); in test [11], 44.5%; in [12] it was 24%. In addition, the growth in test [13] was 115%; in test [14], 63.7%; in [15], 38.8%; in [16], 49.6%; in test [17], 46.3%.
As to `COC(=O)[C@@H](C)C[C@H](Cc1ccccc1)NC(=O)c1cccc([C@@H](C[C@H](C(C)C)N(C)C(=O)[C@@H](NC(=O)[C@H]2CCCCN2C)C(C)C)OC(C)=O)n1`, the growth in [1] was 26.4%; in [2], 34.3%; in test [3], 17.1%; in test [4] it was 41.8%; in test [5], 58.7%; in test [6] it was 30.4%. For the same compound, the growth in [7] is -0.869% (active); in test [9], 7.41% (active); in test [10], 11.5%; in [18], 8.11% (active); in test [12], 11.4%; in test [13], 35.6%. Moreover, the growth is 38.9% in test [14]; 28.7% in test [15]; 26.8% in test [19]; -31.3% (active) in [16]; 26.3% in [17].
For the compound `O=C1NC(=O)C(=Cc2ccc(OCCCCC3CCCCC3)c(Cl)c2)C(=O)N1`, the growth in test [1] was 89.5%; in test [2], 95.9%; in test [3], 77.3%; in test [4], 81.2%; in test [5], 94.1%; in test [6], 104%. Besides, the growth in [7] is 82.7%; in test [8], 92.8%; in [9], 90.1%; in test [10], 96.5%; in test [18], 106%; in [11] it was 97.7%. For the same compound, the growth in test [12] was 101%; in test [13] it was 98.8%; in test [14], 105%; in test [15] it was 99.9%; in test [19], 104%; in test [16], 106%. The growth in test [17] was 105%.
In the case of `CC(=O)O[C@H](C[C@H](C(C)C)N(C)C(=O)[C@@H](NC(=O)[C@H]1CCCCN1C)C(C)C)c1cccc(C(=O)N[C@@H](Cc2ccccc2)C[C@H](C)C(=O)O)n1`, the growth in [1] was 30.4%; in [2], 37.3%; in test [3], 22%; in [4], 39.4%; in test [5] it was 69%; in test [6], 35.3%. The growth is -13.2% (active) in test [7]; -38.1% (active) in test [8]; 5.5% (active) in test [9]; 9.11% (active) in [10]; 6.32% (active) in test [18]; 19.7% in test [11]. For the same compound, the growth in [12] was 1.57% (active); in [13] it was 32.5%; in [14] it was 41.9%; in test [15], 23.3%; in [19] it was 24%; in [16], -50.3% (active). Moreover, the growth in test [17] was 9.57% (active).
Consider `CC[C@H](C)[C@@H]([C@@H](CC(=O)N1CCC[C@H]1[C@H](OC)[C@@H](C)C(=O)N[C@H](C)[C@@H](O)c1ccccc1)OC)N(C)C(=O)[C@@H](NC(=O)[C@@H](NC)C(C)C)C(C)C`, for which the growth was 41.8% in test [1]; 41.7% in test [2]; 36.7% in [3]; 40.6% in [4]; 47.2% in test [5]; 29.3% in [6]. For the same compound, the growth in test [7] was -11.7% (active); in [8], -20.2% (active); in [9], 20.8%; in [10], 18.3%; in test [18], 13.8%; in [12], 21%. In addition, the growth is 60.9% in test [13]; 36.2% in test [14]; 14.1% in [15]; 18.1% in test [19]; -13.9% (active) in [16]; 28.9% in test [17].
